Screen size: about 16,000 compounds; about 80 (0.5%) were called active. Shown is part of a subset that was picked to be rich in actives. A number with no mark means an inactive call. No stated cut-off is given here; in the data, active means activation above about 15%; inactive means the rest.

Consider 38 compounds from PubChem BioAssay AID833 (The Scripps Research Institute Molecular Screening Center, 2007).

Sequence of Galanin receptor type 2 (Rattus norvegicus) (O08726 whole entry, looked up): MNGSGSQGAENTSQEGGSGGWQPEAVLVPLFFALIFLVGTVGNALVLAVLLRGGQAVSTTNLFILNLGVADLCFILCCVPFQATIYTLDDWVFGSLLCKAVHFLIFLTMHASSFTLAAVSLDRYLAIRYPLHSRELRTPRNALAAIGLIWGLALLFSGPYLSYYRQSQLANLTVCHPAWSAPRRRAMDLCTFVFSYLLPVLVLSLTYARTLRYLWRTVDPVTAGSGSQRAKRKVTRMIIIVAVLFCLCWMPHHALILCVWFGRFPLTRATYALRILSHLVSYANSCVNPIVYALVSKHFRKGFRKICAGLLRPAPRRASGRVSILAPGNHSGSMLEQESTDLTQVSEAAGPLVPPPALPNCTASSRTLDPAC

The experiment has as its target Galanin receptor type 2 (Rattus norvegicus) (UniProt O08726). Put plainly: agonists of rat galanin receptor 2 (GALR2) (AID 833). Conditions: cell-based GALR2 agonist screen; at 10 µM; stronger effect = higher value.
Take `NS(=O)(=O)c1cc(C(F)(F)F)cc(C(F)(F)F)c1`: the activation is -4.46%.

In the case of `c1csc(-c2ccc(-c3ccon3)s2)c1`, the activation was -4.74%.

With `CCOC(=O)c1c(NC(=S)NC)sc2c1CCCC2`, the activation is -0.11%.

With `CNC(=S)Nc1cscc1S(=O)(=O)c1ccc(Cl)cc1`, the activation is -6.95%.

For the compound `CCOC(=O)CCC(=O)OC(C(=O)c1ccccc1)c1ccccc1` (stereo not drawn), the activation is -6.88%.

With `CC(=O)c1ccc(C#Cc2ccccc2)cc1`, the activation is -6.33%.

Turning to `CSc1nsc(SC)c1C(=O)NC(=O)NNc1ccc(F)c(Cl)c1`, the activation is -2.68%.

Regarding `N#Cc1nc(-c2ccccc2)c(-c2ccccc2)nc1C#N`, the activation is 3.73%.

Consider `O=C(O)c1cc(=O)[nH]c2c(Cl)cc(Cl)cc12`, for which the activation is -3.92%.

Regarding `Cn1cccc1-c1n[nH]c(=S)n1-c1ccc(Cl)cc1Cl`, the activation was -4.04%.

Regarding `N#CC(C#N)=Cc1cccn1-c1ccc(C(F)(F)F)cc1`, the activation is -6.03%.

As for `Clc1ccc(C=NCc2cccnc2)c(Cl)c1`, the activation was -5.42%.

With `O=C(O)Cc1csc(NC(=O)CSc2nnnn2-c2ccc(O)cc2)n1`, the activation was -6.18%.

As to `O=S(=O)(CCSc1ccc(C(F)(F)F)cn1)CCSc1ccc(C(F)(F)F)cn1`, the activation is -4.73%.

`O=c1oc2c3ccccc3c3oc(=O)sc3c2s1`: the activation is 16.7% (active).

Regarding `N/C(=N\OCc1noc(-c2ccsc2)n1)c1ccc(C(F)(F)F)cc1`, the activation was -8%.

Take `O=C(O)CC(CC(=O)Nc1cc(C(F)(F)F)ccc1N1CCOCC1)c1ccccc1` (stereo not drawn): the activation is -5.13%.

In the case of `N#Cc1c(-c2cccs2)cc(-c2cccs2)nc1N`, the activation is 10.7%.

`CN(C)c1ccc(/C=C(\C#N)S(C)(=O)=O)c(Cl)c1`: the activation was -4.37%.

Regarding `COC(=O)c1ccc(S(=O)(=O)NNC(=O)c2cn3cc(C(F)(F)F)cc(Cl)c3n2)n1C`, the activation was -7.71%.

With `Cn1cc(Br)c(-c2ccc(NC(=O)Nc3ccc(Cl)cc3)cc2)n1`, the activation is -8.08%.

In the case of `COc1ccc(/C=N/N2CCC(=O)Nc3ccccc32)c(OC)c1`, the activation is -4.04%.

Consider `O=c1c(-c2nc(-c3ccc(C(F)(F)F)cc3)no2)cnc2n1CCS2`, for which the activation is -4.47%.

On to `Cc1c(S(=O)(=O)N2CCOCC2)ccc(Cl)c1F`, for which the activation is -9.66%.

For `COc1ccc(S(=O)c2ccccc2C(=O)O)c(C(=O)O)c1` (stereo not drawn), the activation is -7.55%.

Turning to `CS(=O)(=O)Nc1ccc(/C(N)=N/OC(=O)c2cccs2)cc1`, the activation is -5.51%.

For the compound `Fc1cccc(Cl)c1CSc1nccn1-c1cccnc1`, the activation is -3.88%.

On to `N/C(=N\OC(=O)c1ccc(Cl)cc1)c1cccc(CS(=O)(=O)c2ccccn2)c1`, for which the activation is -8.52%.

`O=C(N[C@@H](Cc1ccc(O)cc1)C(=O)O)OCc1ccccc1`: the activation was -5.07%.

Consider `C#CC(C)(CC)OCC(O)CS(=O)(=O)O` (stereo not drawn), for which the activation is -5.43%.

Regarding `N#CC(C#N)=CNc1c(F)cccc1Cl`, the activation is -9.67%.

Consider `CCCCNc1nc(N)ns1`, for which the activation was -3.61%.

For the compound `FC(F)(F)c1cccc(NC(=S)NNc2nccc(C(F)(F)F)n2)c1`, the activation is -8.08%.

On to `CCOC(=O)C(=CNc1nc(-c2ccc(Cl)cc2)cs1)C(=O)OCC`, for which the activation was -6.21%.

In the case of `O=S(=O)(O)Oc1c[nH]c2ccccc12`, the activation is -7.29%.

Regarding `O=[N+]([O-])c1ccc(-c2ccc(I)cc2)cc1`, the activation is -5.42%.

As for `N/C(=N\OC(=O)Nc1ccccc1)c1ccc(Oc2c(Cl)cncc2Cl)cc1`, the activation was -6.45%.

As for `Cc1nn2c(=O)c3c4c(sc3nc2[nH]c1=O)CCCC4`, the activation was 0.66%.
